# From PubChem
# TGFb inhibitor = blocks TGF-b signaling; Potency, µM (highest dose often 46.1 µM), without a hit: at the top dose activity, negative = inhibition, usual class: inhibitors; HepG2 CAGA-GFP TGF-b/SMAD3 reporter, GFP fluorescence, 18 h; TGF-beta stimulated, 500 pg/mL final; actives 1.2% (n = 410,000); also: % is scaled to controls: 0 for no effect and ±100 for the full control effect; nearly all actives have a fitted effect of over 65% in size
#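 Inhibition of TGF-beta-driven CAGA-GFP reporter expression in HEPG2 cells is measured by cellular GFP fluorescence after 18 h stimulation with 500 pg/mL recombinant TGF-beta in 1% FBS medium at 37 degrees C.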
# ATXN viability = reduces viability in counter-screen for ATXN expression inhibitors; S2 cells (HEK-293 line with an ATXN2-luciferase reporter) viability, CellTiter-Fluor protease fluorescence, 24 h; Potency, µM (top dose mostly 56.7 µM), actives largely listed as cytotoxic; actives 0.49% (n = 400,000); AID 651635; also: nearly all actives have a fitted effect of over 40% in size
# RORgamma inh = ROR gamma (mouse) transcription inhibition | Potency, µM (titrated, usually from 53.6 µM), for the others: top-dose activity change, negative = inhibition, most hits filed as inhibitors | actives 5.4% (n = 310,000) | Drosophila S2 Gal4-RORgamma UAS-luciferase reporter, 20 h | P51450; also: % is scaled to controls: 0 for no effect and ±100 for the full control effect; nearly all actives have a fitted effect of over 60% in size
# Target sequence (P51450 whole entry, looked up, the tested form may be a part): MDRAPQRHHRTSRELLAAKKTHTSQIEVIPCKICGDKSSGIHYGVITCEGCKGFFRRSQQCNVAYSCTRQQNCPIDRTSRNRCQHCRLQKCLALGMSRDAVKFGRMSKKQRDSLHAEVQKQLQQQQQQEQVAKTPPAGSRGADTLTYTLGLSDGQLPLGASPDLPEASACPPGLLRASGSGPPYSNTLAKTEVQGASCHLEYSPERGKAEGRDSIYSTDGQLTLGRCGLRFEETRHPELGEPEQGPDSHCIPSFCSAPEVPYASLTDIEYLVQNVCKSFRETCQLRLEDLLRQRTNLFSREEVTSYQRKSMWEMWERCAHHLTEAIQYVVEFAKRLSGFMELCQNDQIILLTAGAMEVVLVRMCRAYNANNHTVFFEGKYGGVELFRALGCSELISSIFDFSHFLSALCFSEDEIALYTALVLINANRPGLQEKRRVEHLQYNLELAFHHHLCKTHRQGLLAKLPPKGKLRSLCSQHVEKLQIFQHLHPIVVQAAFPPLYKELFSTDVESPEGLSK
#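 Luminescence from a UAS-regulated Photinus luciferase reporter in stably transfected Drosophila Schneider cells is measured; decreased signal marks ROR gamma inhibition. Fusion expression is induced by 700 uM copper sulfate for 20 hr.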
# VP16 counter = counter-screen for ROR gamma inhibitors: Gal4-VP16 reporter; AID 2546; Potency, µM (top dose mostly 53.6 µM), for the others: at the top dose activity, negative = inhibition, usual class: inhibitors; Drosophila S2 Gal4-VP16 UAS-luciferase, luminescence, 20 h; actives 3.5% (n = 310,000);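 also: Gal4-VP16 expression switched on by copper sulfate through the metallothionein promoter; % is scaled to controls: 0 for no effect and ±100 for the full control effect; nearly all actives have a fitted effect of over 50% in size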
# HepG2 tox = counter-screen for TGF-b inhibitors: cytotoxicity in HepG2 cells | HepG2 CAGA-GFP viability, ATP luminescence, 18 h | actives 0.76% (n = 410,000) | Potency, µM (titrated, usually from 46.1 µM), without a hit: top-dose activity change, negative = cytotoxicity, hits mostly cytotoxic
#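 CellTiter-Glo luminescence gave cytotoxicity after 18 hours at 37 degrees C. The cells were HepG2 CAGA-GFP in 1% FBS DMEM, stimulated with 500 pg/mL TGF-beta after compound addition. %Activity was normalised to no-cell wells (complete cell-killing) and DMSO (no toxicity), and curves were fitted and classified.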
# ATXN2 expr inh = ATXN2 expression inhibition; Potency, µM (highest dose often 57 µM), without a hit: top-dose activity change, negative = inhibition, actives largely listed as inhibitors; actives 0.72% (n = 360,000); HEK-293 ATXN2-luciferase reporter, luminescence, 24 h; also: % is scaled to controls: 0 for no effect and ±100 for the full control effect; nearly all actives have a fitted effect of over 55% in size
#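 qHTS (up to 57 uM final) was run with 24 h compound exposure of reporter cells at 37 °C. Each well was multiplexed: SteadyGlo luminescence measured ATXN2-luciferase expression after a fluorogenic Gly-Phe-AFC viability readout (25 uM final).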
# * hit, by the source's call; i = inactive; ? = inconclusive; . = no result given; ! = not active in a repeat; [ ] = another dose, or the depositor's remark. An excerpt weighted towards active compounds, which were near 6.3% of everything screened. Calls follow the shape of the dose curve; as a rule, active = well fitted curve in the direction sought with a large enough effect; inconclusive = small, poorly fitted or top-dose-only effect, or another doubt; inactive = no such curve, though single readings can be large; an effect the other way counts as inactive or inconclusive. Potency is read from the fitted curve at half-maximal effect.
SMILES,TGFb inhibitor,ATXN viability,RORgamma inh,VP16 counter,HepG2 tox,ATXN2 expr inh
CCNCCC(CCC(C)C)c1ccc2c(c1)OCO2 (stereo not drawn),-2%,i,-20%,10%,-23%,-19%
Cc1ccc(C(=O)NC(=S)Nc2ccc(N3CCN(C(=O)c4ccco4)CC3)cc2)cc1,?,i,13µM*,5.6µM*,-41%,-10%
CC1(CC(=O)N/N=C/c2cc(Br)c(O)cc2O)OCCO1,3%,i,10µM*,-15%,-15%,?
CCOC(=O)c1c(NC(=O)C2C3C=CC(C3)C2C(=O)O)sc2c1CC(C)(C)OC2 (stereo not drawn),3%,i,2%,-21%,-2%,-22%[11.3 µM]
COc1ccc(CCNC(=O)CSc2nc(=O)[nH]c3c2CCC3)cc1OC,11%,i,.,.,1%,0%
O=C(CCN1CCC(c2ccccc2)C1)c1ccc2c(c1)OCCO2 (stereo not drawn),?,i,7.1µM*!,7.1µM*!,-31%,-20%
Cc1ccc(Cn2c(O)c(N=NC(=S)Nc3ccccc3F)c3cc(S(=O)(=O)N4CCOCC4)ccc32)cc1,3%,i,2µM*,?,-15%,-10%
O=C(Cc1c(F)cccc1Cl)Nc1cc(S(=O)(=O)N2CCOCC2)ccc1N1CCOCC1,1%,?,.,.,-13%,-6%
COCCOCCn1c(/C=C/c2ccccc2)nc2ccccc21,?,?,11µM*,?,-41%,11%
COc1ccc(-c2csc(Nc3cc(C)ccn3)n2)cc1C,-28%,i,?,-26%,-18%,.
CS(=O)(=O)c1ccc(-c2ccc3c(c2)CC(CNC(=O)C2(N4CCOCC4)CCCCC2)O3)cc1 (stereo not drawn),.,i,.,.,.,.
Cn1ccc2c(N3c4ccccc4CCc4ccccc43)cc3c(c21)C1CCC3O1 (stereo not drawn),?,i,.,.,7.1µM*,-17%
CN(CCN1CCOCC1)C(=O)C1CCC(=O)N(Cc2ccc(Cl)cc2)C1 (stereo not drawn),-3%,i,.,.,-1%,.
Cc1cc(C)cc(NC(=S)N2CCN(Cc3ccccc3)CC2)c1,?,i,7.1µM*,?,1%,-24%
COc1cccc2cc(-c3nc(-c4ccccc4)c(C)s3)c(=O)oc12,3%,.,.,.,-2%,.
O=C(Nc1ccc([N+](=O)[O-])cc1Cl)c1cc(Cl)cc(Cl)c1O,?,.,.,.,-50%,.
COc1ccc(-n2c(SCC(=O)NCc3ccc(C)cc3)nc3n[nH]c(C)c3c2=N)cc1,0%,.,.,.,-5%,.
Cc1ccccc1Cn1c(-c2cncs2)nc2ccccc21,-15%,i,-2%,10%,-16%,-4%
COc1ccc(NC(=O)c2cc(C3CCCCN3S(=O)(=O)c3cn(C)cn3)on2)c(C)c1 (stereo not drawn),19%,i,.,.,0%,14%
Cc1oc(-c2ccc(Cl)cc2)nc1CS(=O)CC(=O)N1CCN(c2cccc(C(F)(F)F)c2)CC1 (stereo not drawn),8.9µM*,.,.,.,20µM*,.
CC(CCC(C)C(C)(C)C)[C@@H]1CC[C@H]2C3C[C@H](OS(O)(=S)=S)[C@H]4C[C@H](OS(O)(=S)=S)[C@@H](OS(O)(=S)=S)C[C@]4(C)[C@H]3CC[C@]12C (stereo partly drawn) (tested in a mixture with another compound),?,18µM*,.,.,16µM*,?
CCOC(=O)N1CCN(C(=S)NC(=O)c2cncc(Br)c2)CC1,-10%,i,1.1µM*,2.5µM*,6%,14%
O=C(N=Nc1c(O)[nH]c2ccccc12)c1ccc(CN2CCOCC2)cc1,9%,i,-3%,-8%,-18%,3%
COc1ccc2nc(NNC(=O)C3COc4ccccc4O3)sc2c1 (stereo not drawn),-1%,i,2.8µM*,?,-20%,15%
CC(C)(C)CC(C)(C)SSc1n[nH]c(=S)s1,0%,i,.,.,-4%,-6%
SMILES,TGFb inhibitor,ATXN viability,RORgamma inh,VP16 counter,HepG2 tox,ATXN2 expr inh
CC(C)c1ccc(NC(=S)NCc2ccc3c(c2)OCO3)cc1,?,i,13µM*,?,-28%,-2%
COc1ccc2[nH]c(C)c(CCNC(=S)Nc3cccc(C)c3)c2c1,-6%,i,5µM*,20µM*,-13%,-6%
CC(=O)NC(c1cccc([N+](=O)[O-])c1)c1c(OC(C)=O)ccc2ccccc12 (stereo not drawn),-26%,i,.,.,-9%,-9%
Oc1[nH]c2ccc(Br)cc2c1N=NC(=S)N1CCOCC1,?,?,1.6µM*,1.6µM*,-30%,0.71µM*
CCOc1ccc(S(=O)(=O)N2CCN(c3c(C)cccc3C)CC2)c2ccccc12,4%,i,.,.,-10%,10%
O=C(COc1cccc2cccnc12)Nc1nccs1,5%,i,?,18µM*,-17%,31%
CCN1C(=O)c2ccccc2Sc2ccc(NC(=O)COc3ccc(Cl)cc3)cc21,-40%,i,.,.,10%,?
CC1CCN(C(=S)c2cn(Cc3ccccc3F)c3ccccc23)CC1,-2%,i,0.89µM*,4.5µM*,-2%,-8%
COc1ccc(-c2nc3ccc(C)cn3c2Cc2cccc(Cl)c2)cc1OC,-14%,.,.,.,-28%,-36%
Cc1ccc(-c2nn(-c3ccccc3)c3[nH]c(=O)c(CNCCN(C)C)cc23)cc1,.,.,4µM*,7.9µM*,.,.
CCCCc1nn2c(=O)cc(COC(=O)c3ccc(NC(=O)c4cccc(OC)c4)cc3)nc2s1,4%,i,.,.,1%,-4%
Cc1ccccc1NC(=O)Cn1cc(S(=O)(=O)N2CCCC2)c(S(=O)(=O)N2CCCC2)c1,1%,i,.,.,14%,10%
Cn1nnnc1Sc1ncnc2scc(-c3cc4ccccc4o3)c12,2.5µM*,13µM*,.,.,4.5µM*,5.6µM*
COc1ccc(-n2cc(CNCC3CCOCC3)c(-c3cccc(F)c3)n2)cc1,?,i,0%,-10%,-60%,.
Cc1cccnc1C1=NOC(Cc2ccccc2)C(=O)N1CCOc1ccc(F)cc1 (stereo not drawn),-29%,i,.,.,2%,6%
COC(=O)c1ccc([C@H](NC(=O)c2ccco2)[C@]2(C)C[C@H]2C2CCCCC2)cc1,?,i,.,.,-33%,-26%
S=c1[nH]nc(-c2ccccn2)n1/N=C/c1ccccc1,-1%,i,?,-3%,-1%,1%
Cn1nc(CC(=O)Nc2ccc3c(c2)OCCO3)c2ccccc2c1=O,13%,i,-34%,7.9µM*,-15%,?
CC(C)c1ccc(NC(=O)Cn2nnc(C(=O)NCc3ccc4c(c3)OCO4)c2N)cc1,-2%,i,-17%,-5%,0%,-25%
